# HIV Env fusion: HIV envelope-mediated fusion inhibition; HeLa-JRFL Env/CEM21 cell fusion, luciferase; inhibition, % at 12.3 µM; 360,000 compounds, 1.1% hits; AID 651610;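 active = mean replicate inhibition score of at least 50 and every replicate individually at or above 50; inconclusive = only one of the two criteria met; inactive = mean below 50 and not all replicates reaching 50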;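 note: 0% = plate neutral controls and 100% = maraviroc near 300 nM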
# EBV LMP1 NFkB: reduces LMP1-driven NF-kappaB luciferase signal | LMP1-induced NF-kappaB luciferase reporter cells, luminescence | AID 504558 | 350,000 compounds, 0.69% hits | inhibition, % at 12.5 µM; in the data active = inhibition above about 41%; inconclusive = no clear call, values can overlap the other calls;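 note: 0% = neutral control wells and 100% = reference inhibitor control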
# PAX8 reporter: PAX8 transcriptional activity inhibition; inhibition, % at 12.6 µM; RMG-I TPO-luciferase reporter, SteadyGlo, 24 h; 360,000 compounds, 1.2% hits;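 active = mean replicate inhibition at least 60% with every replicate also reaching 60%; inconclusive = only one of the two criteria is met; inactive = mean below 60% and not all replicates reaching 60%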;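 note: luciferase light reporting Pax8 driven TPO promoter activity; plate controls were median of neutral control wells for no effect and mitoxantrone controls for full effect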
# Shn3 3UTR inh: inhibitors of Schnurri-3 3'UTR reporter in osteoblasts; inhibition, % at 12.5 µM; AID 588674; Clone20 osteoblast Shn3 3'UTR firefly luciferase, 24 h; 360,000 compounds, 0.52% hits;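 active = mean inhibition of at least 75% with every replicate also reaching 75%; inconclusive = mean inhibition at least 75% but some replicate below; inactive = mean inhibition below 75%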;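 note: 0% = median of neutral control wells and 100% = pilot-screen positive control compound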
# N-glyco inh: N-linked glycosylation inhibition; D54 ERlucT glycosylation luciferase reporter, 24 h; percent of 100 nM tunicamycin response; reporter increase, % at 12.5 µM; 360,000 compounds, 0.23% hits; AID 588692;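 active = mean luciferase reporter signal, scaled so untreated is 0 and the glycosylation-blocking control 100, at or above a set limit in every replicate; inconclusive = mean reaches the limit but not every replicate does; inactive = mean below the limit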;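 note: luciferase carries N-glycosylation sites so blocking glycosylation raises the light; 0% = median of neutral control wells and 100% = median of 100 nM tunicamycin wells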
# NSD2 HMT inh: inhibitors of human histone methyltransferase NSD2. inhibition, % at 12.5 µM. NSD2 peptide methylation, AlphaScreen, 120 min. AID 743445. 310,000 compounds, 0.54% hits. O96028; in the data active = inhibition above about 50%
# * = called active by the depositor; ? = inconclusive; nt = no result given; [ ] = remark or other dose. Sampled rows, rich in hits. Any-hit rate of the full collection: about 2.8%.
SMILES,HIV Env fusion,EBV LMP1 NFkB,PAX8 reporter,Shn3 3UTR inh,N-glyco inh,NSD2 HMT inh
CN1C(=O)c2cc(NC(=O)c3ccc(F)cc3)ccc2OC[C@H]2O[C@@H](CC(=O)NCC3CC3)CC[C@@H]21,1[16.7 µM],nt,4,nt,nt,nt
C[C@H](CO)N1C[C@H](C)[C@H](CN(C)Cc2ccc(Oc3ccccc3)cc2)OCc2ccccc2-c2c(n(C)c3ccccc23)C1=O,nt,nt,2,nt,nt,nt
COc1ccccc1NC(=O)N[C@@H]1CC[C@H](CCNC(=O)c2ccc3c(c2)OCO3)O[C@H]1CO,-1[16.7 µM],nt,1,nt,nt,nt
NC(N)=NN=C(c1ccc(F)cc1)c1ccc(C(F)(F)F)cc1,-274,-10,95*,-11,5,6
COc1ccc2c(c1)OC[C@H]1[C@H]2N2C(=O)CN(Cc3ccc(Cl)cc3)C(=O)[C@@]2(C)[C@H]1c1ccccc1,73*,6,19,29,-3,nt
COc1ccc(CN2C[C@H](C)[C@@H](OC)CN(C)C(=O)c3ccc(NC(=O)c4nc5ccccc5s4)cc3OC[C@@H]2C)cc1,33[16.7 µM],nt,74*,nt,nt,nt
C[C@H]1CN([C@@H](C)CO)C(=O)c2cc(C#Cc3ccccc3F)cnc2O[C@H]1CN(C)C(=O)Cc1cccnc1,14[16.7 µM],nt,nt,nt,nt,nt
CCOC(=O)C1=C(CSc2nc3ccccc3s2)NC(=O)NC1c1cc(C)ccc1C (stereo not drawn),nt,-2,nt,1,-5,-6
CCC(=O)N(C)C[C@H]1Oc2cc(-c3ccccc3C)ccc2S(=O)(=O)N([C@@H](C)CO)C[C@H]1C,-8[16.7 µM],nt,nt,nt,nt,nt
C[C@@H]1CCCCO[C@H](CN(C)S(=O)(=O)c2ccc(Cl)cc2)[C@@H](C)CN([C@H](C)CO)C(=O)c2cc(NS(=O)(=O)c3ccc(Cl)cc3)ccc2O1,-88[16.7 µM],nt,-20,nt,nt,nt
CCCC(=O)Nc1ccc2c(c1)C(=O)N(C)[C@@H]1CC[C@@H](CC(=O)NCCOC)O[C@H]1CO2,-34[16.7 µM],nt,-5,nt,nt,nt
Cc1ccc(S(=O)(=O)NCc2ccncc2)cc1C,-1,22,16,84,0,-2
O=C(NCc1ccccn1)[C@@H]1[C@@H](CO)[C@@H]2Cn3c(ccc(C4=CCCC4)c3=O)[C@H]1N2Cc1cccnc1,8[16.7 µM],nt,2,nt,nt,nt
O=C(NCc1nc2ccccc2[nH]1)C1=C[C@@H](c2ccc(Br)cc2)C[C@@H](OCCCCO)O1,-27,5,9,11,0,nt
O=C(Nc1ccccc1)Nc1cccc(C(F)(F)F)c1,17,-1,-45,1,-3,-6
Cc1ccccc1N=Cc1c(O)n(-c2nccs2)c(=O)c2ccccc12,-27,7,-3,-21,2,0
CN1CC(c2ccc(Cl)c(Cl)c2)[C@@]2(COc3ccccc3C2=O)[C@@]12C(=O)Nc1ccccc12 (stereo partly drawn),103*,-3,nt,-2,-8,0
COc1cc2c(cc1OC)C(=O)N1[C@H]3c4ccccc4OC[C@@H]3[C@H](c3ccccc3)[C@]1(C)C(=O)N2,66*,-50,9,-25,41*,nt
CCCCCCCCCCCCCCCC[N+](C)(C)CC,?,2,107*,93*,-15,nt
C[C@@H]1CCCCO[C@@H](CN(C)Cc2ccc3c(c2)OCO3)[C@@H](C)CN([C@H](C)CO)C(=O)c2cc(NC(=O)Nc3ccc(F)cc3)ccc2O1,4[16.7 µM],nt,16,nt,nt,nt
N#C/C(=C/c1ccc(N2CCCCCC2)o1)c1ccc(Cl)cc1,nt,30,nt,96*,17,0
O=C1CC(C(=O)N(CC2CCCO2)C(C(=O)NC2CCCCC2)c2ccncc2)CS1 (stereo not drawn),78*,-9,nt,-7,3,18
C[C@@H]1CN([C@H](C)CO)C(=O)c2c(c3ccccc3n2C)-c2ccccc2CO[C@H]1CN(C)S(=O)(=O)c1ccc(C(F)(F)F)cc1,nt,nt,83*,nt,nt,nt
Cc1nn(-c2ccc(Cl)cc2)c(Cl)c1/C=C(\C#N)C(N)=O,nt,-17,31,-16,9,0
O=C(N/N=C/c1cc(Cl)cc(Cl)c1O)c1ccncc1,6,-4,-1,42,2,nt
SMILES,HIV Env fusion,EBV LMP1 NFkB,PAX8 reporter,Shn3 3UTR inh,N-glyco inh,NSD2 HMT inh
C[C@H]1CN([C@@H](C)CO)C(=O)c2cc(C#CCc3ccccc3)cnc2O[C@@H]1CN(C)Cc1ccccc1,nt,nt,-23,nt,nt,nt
Cn1c(=O)c2c(nc(NCc3ccco3)n2C/C=C/c2ccccc2)n(C)c1=O,nt,42*,nt,88*,-13,nt
Cc1cc(C(=O)N2CCCC(C(=O)c3ccc(Cl)cc3C)C2)no1 (stereo not drawn),61*,4,22,17,-3,-5
Cc1nn(C2CCS(=O)(=O)C2)c2nc(C3CC3)cc(C(=O)Nc3cccc(C#N)c3)c12 (stereo not drawn),18,-3,75*,18,-2,-1
CCOC(=O)C1=C(c2ccccc2)NC(=O)NC1c1ccc(O)c(OCC)c1 (stereo not drawn),-17,8,-6,-17,-1,-2
Cc1cc(Br)ccc1OCCn1ccnc1,nt,-41,73*,-18,2,0
CCC1CCCCN1C(=O)c1cc(COc2ccc3ncccc3c2)on1 (stereo not drawn),7,-7,28,88*,-1,6
O=C(Nc1ccc(Br)cn1)c1cccc(C(=O)Nc2ccc(Br)cn2)c1,4,-21,7,-17,1,-1
Cc1ccc(NC(=O)c2cc3ccccc3oc2=N)cc1,-34,50*,-5,38,-17,-3
Cc1noc(C)c1S(=O)(=O)Nc1ccc2c(c1)C(=O)N([C@@H](C)CO)C[C@H](C)[C@@H](CN(C)C(=O)Nc1ccc(C(F)(F)F)cc1)OCCCC[C@@H](C)O2,23[16.7 µM],nt,65*,nt,nt,nt
Cc1ccc(S(=O)(=O)N(C)C[C@@H]2Oc3ncc(C#CC4(O)CCCC4)cc3C(=O)N([C@@H](C)CO)C[C@H]2C)cc1,1[16.7 µM],nt,nt,nt,nt,nt
COc1cc(Cl)cc(/C=N\NC(=O)c2ccc3c(c2)OCO3)c1O,-18,31,42,88*,1,nt
CCc1cc2c(=O)c(-c3nc4ccccc4n3C)c(C)oc2c(CN2CCN(CCO)CC2)c1O,nt,4,nt,-4,0,-3
O=C(NCCc1ccc(Cl)cc1)C12CC3CC(CC(O)(C3)C1)C2,1,58*,-4,-10,0,-2
Cc1ccc(-c2nc3cccnc3o2)cc1NC(=O)COc1ccc(C(C)(C)C)cc1,nt,81*,nt,95*,-3,-1
C=CCC[C@@H](Cc1ccc(F)cc1)C(=O)OC[C@@H](NC(=O)[C@H](CC=C)CC(=O)NCCO)C(C)(C)C,102*,2,-1,6,3,nt
